Source: PubChem (National Center for Advancing Translational Sciences (NCATS))
Hits are enriched below; roughly 7% of the tested compounds scored in any of these assays.
JMJD2A Tudor inh: blocks the human JMJD2A Tudor domain; O75164; Potency, µM (series often up to 114 µM), for inactives: at the highest dose activity change, negative = inhibition, actives largely listed as inhibitors; AID 504339; AlphaScreen JMJD2A-Tudor / H3K4me3 peptide binding; 390,000 compounds, 4.4% hits; further: potency means the concentration at half of the fitted maximal effect; on the % scale 0 is the no-effect control and ±100 the full control effect; nearly all actives have a fitted effect of over 50% in size
PI5P4Ka inh: inhibitors of human PI5P4K alpha. P48426. PI5P4Kalpha enzyme, ADP-Glo luminescence, 60 min; stronger effect = lower value. max response, %. 330,000 compounds, 1.2% hits. AID 652105; active means max response of -50% or lower; inconclusive means between -30% and -50%; inactive means -30% or higher; further: value at the top dose of about 77 µM; on the % scale 0 is the no-effect control and ±100 the full control effect
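ADP-Glo luminescence end-point after a 60 min room-temperature kinase reaction. PI5P4Kalpha and substrate in HEPES pH 7.4 buffer with EGTA, 0.1% CHAPS and 5% DMSO; ATP at 5 microM final.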
PLK1 PBD inh: blocks phosphopeptide binding to human PLK1 polo-box domain. AID 720504. 360,000 compounds, 2.8% hits. Plk1 PBD binding of FITC phosphopeptide, fluorescence polarization. P53350. Potency, µM, for the others: max response, negative = inhibition, actives largely listed as inhibitors; further: potency means the concentration at half of the fitted maximal effect; series mostly up to about 57 µM; on the % scale 0 is the no-effect control and ±100 the full control effect; nearly all actives have a fitted effect of over 65% in size
Target sequence (P53350 whole entry, looked up, the tested form may be a part): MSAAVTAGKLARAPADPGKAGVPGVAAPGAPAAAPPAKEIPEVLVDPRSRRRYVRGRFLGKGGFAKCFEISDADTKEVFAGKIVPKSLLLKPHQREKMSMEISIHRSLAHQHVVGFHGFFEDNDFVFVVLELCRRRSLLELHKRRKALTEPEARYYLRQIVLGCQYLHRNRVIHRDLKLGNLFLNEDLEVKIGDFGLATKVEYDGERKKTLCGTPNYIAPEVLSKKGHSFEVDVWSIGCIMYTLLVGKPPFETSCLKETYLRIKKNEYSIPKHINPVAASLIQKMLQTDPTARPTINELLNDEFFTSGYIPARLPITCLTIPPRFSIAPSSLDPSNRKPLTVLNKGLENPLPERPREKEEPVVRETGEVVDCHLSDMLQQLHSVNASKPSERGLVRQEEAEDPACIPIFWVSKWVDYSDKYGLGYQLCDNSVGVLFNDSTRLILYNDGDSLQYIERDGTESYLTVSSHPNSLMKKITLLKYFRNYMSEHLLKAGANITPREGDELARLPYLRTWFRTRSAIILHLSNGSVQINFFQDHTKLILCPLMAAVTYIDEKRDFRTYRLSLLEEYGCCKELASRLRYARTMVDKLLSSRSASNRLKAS
BAZ2B inh: BAZ2B (human) inhibition. Q9UIF8. AlphaScreen BAZ2B-H3K14Ac peptide displacement. Potency, µM (top dose mostly 114 µM), for the others: at the top dose activity change, negative = inhibition, most hits filed as inhibitors. 360,000 compounds, 4.4% hits; further: potency means the concentration at half of the fitted maximal effect; on the % scale 0 is the no-effect control and ±100 the full control effect; nearly all actives have a fitted effect of over 60% in size
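BAZ2B (50 nM) with biotin-H3(5-23)K14Ac peptide (50 nM) in PBS pH 7.4, 0.01% Tween-20, preformed 30 min, then compound 30 min at room temperature; top concentration 110uM. AlphaScreen streptavidin donor/nickel chelate acceptor beads (10 ug/mL final), 20 min dark, signal read.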
KAT2A inh: blocks human GCN5L2 histone acetyltransferase | Q92830 | GCN5L2 HAT assay, ThioGlo1 CoA-SH fluorescence | Potency, µM (titrated, usually from 58.9 µM), without a hit: top-dose activity change, negative = inhibition, actives largely listed as inhibitors | 390,000 compounds, 0.21% hits | AID 504327; further: potency means the concentration at half of the fitted maximal effect; on the % scale 0 is the no-effect control and ±100 the full control effect
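qHTS, 1536-well. 20nM enzyme, pH 7.5 HEPES/EDTA/Tween-20 buffer; 15 min compound preinc., RT. Start: 75uM H3(1-25), 70uM AcCoA, 50uM ThioGlo1. Read Ex340/Em540 at t=0 (autofluorescence flag) and t=20 min.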
HP1b chromo inh: HP1-beta chromodomain-methylated histone interaction inhibition; P83916; AlphaScreen HP1-beta / biotin-H3K9me3 peptide binding; Potency, µM (top dose mostly 114 µM), without a hit: at the top dose activity change, negative = inhibition, hits mostly inhibitors; 390,000 compounds, 0.56% hits; AID 540317; further: potency means the concentration at half of the fitted maximal effect; nearly all actives have a fitted effect of over 70% in size
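HP1-beta protein (50 nM final) preincubated 30 min at room temperature with biotinylated H3(1-18)K9me3 peptide (50 nM) in PBS pH 7.4, 0.01% Tween-20, then compound added for 30 min. AlphaScreen streptavidin donor/nickel chelate acceptor beads (10 ug/mL final), 30 min dark, luminescence read.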
An asterisk follows results filed as active; ? = inconclusive; / = no result shown; ! = a repeat was not active; [ ] = remark or other dose. Unless noted, the call rests on the fitted dose curve; in most records, active means well fitted curve in the direction sought with a large enough effect; inconclusive means small, poorly fitted or top-dose-only effect, or another doubt; inactive means no such curve, though single readings can be large; an effect the other way counts as inactive or inconclusive.

SMILES | JMJD2A Tudor inh | PI5P4Ka inh | PLK1 PBD inh | BAZ2B inh | KAT2A inh | HP1b chromo inh
CN(N=O)c1ccc(C=C2C=Cc3ccccc32)cc1 | ? | 10 | -7% | / | / | -13%
O=C(c1ccccc1NS(=O)(=O)c1ccccc1[N+](=O)[O-])N1CCCC1 | -16% | -5 | -21% | -4% | -23% | 13%
Cc1ccc(OCCCN2CCOCC2)cc1 | 10µM* | 6 | -20% | ? | -3% | ?
O=C1C2=C(Nc3ccccc3SC2c2ccc(Cl)c(Cl)c2)c2ccccc21 (configuration not stated) | 8.9µM* | / | / | / | -16% | ?
COCCN(C(=O)c1cc2c(s1)CCCCC2)c1c(N)n(Cc2ccccc2)c(=O)[nH]c1=O | -15% | 1 | -6% | 3% | -5% | 20%
O=C(O)CCCN1C(=O)/C(=C/c2ccc(-c3nc4ccccc4s3)o2)SC1=S | 10µM* | ? | ? | 10µM* | -16% | 16µM*
COC(=O)Cn1c(=O)cnc2ccccc21 | -27% | / | -3% | 4% | -7% | 6%
Cc1cc2c(s1)c1cnn(Cc3cc(F)c(F)cc3F)c(=O)c1n2C | -16% | / | / | / | / | /
COc1ccccc1OCCOCCN1CCCC1 | 50µM* | 0 | 3% | -26% | -7% | ?
CNc1cccc(S(=O)(=O)N2CCN(S(=O)(=O)c3ccc4c(c3)OCCO4)CC2)c1 | -16% | / | / | / | / | /
CCCNC(=O)c1noc2c1CCc1cc(OC)ccc1-2 | -18%[11.4 µM] | -1 | 27µM* | 2% | -13% | 20%
O=C(C[n+]1ccccc1)N/N=C/c1ccccc1F | ? | -2 | ? | / | -3% | -13%
Cc1cccc(C)c1NC(=O)CSc1nnc(C)n1CC1CCCO1 (configuration not stated) | -14%[11.4 µM] | -4 | 24µM* | -14% | -6% | -20%
COc1ccc(CCNC(=O)Cc2c(C)c3cc4c(C(C)(C)C)coc4c(C)c3oc2=O)cc1OC | -9% | / | / | -6% | -3% | 13%
S=c1[nH]c(-c2ccccc2)cs1 | 22µM* | -70* | 21µM* | 40µM* | -30% | ?
c1ccc(CNc2nc(N3CCN(Cc4ccccc4)CC3)nc3ccccc23)cc1 | -34% | 1 | -11% | 50µM* | -12% | -2%
COc1ccc(CNCC(=O)Nc2cccc(S(N)(=O)=O)c2)cc1 | 0.71µM* | 2 | -1% | 56µM* | -5% | 7%
O=[N+]([O-])/C(C(Cl)=C(Cl)Cl)=C1\Nc2ccccc2O1 | 40µM* | -12 | ? | 50µM* | -8% | ?
COc1ccc(C(=O)NCC(c2ccc(N(C)C)cc2)N2CCc3ccccc32)cc1 (configuration not stated) | 7.1µM* | / | / | 8.9µM* | -3% | 10µM*
CC1CN(S(=O)(=O)c2cccc(C(=O)NCCC3=CCCCC3)c2)CC(C)O1 (configuration not stated) | -13% | -5 | -3% | 12% | 0% | 4%
COc1ccc(-c2csc(NC(=O)Cc3ccccc3F)n2)cc1OC | ? | 2 | -1% | 40µM* | -5% | -7%
CCOC(=O)c1nc(Nc2cccc(C)c2)c2ccccc2n1 | 50µM*! | -3 | 21µM* | 7% | -3% | 5%
Brc1ccc(OCc2nc(-c3ccccn3)n[nH]2)cc1 | 40µM* | -3 | -9% | 28µM* | -6% | 30%
Cc1ccccc1-c1cc(C(=O)NCc2cccc(Br)c2)n(CC2CC(c3cccnc3)=NO2)n1 (configuration not stated) | -22% | 3 | -8% | / | -16% | 18%
CC(C)(C)N(Cc1ccccc1)C(=O)COC(=O)c1ccc(N2CCCC2=O)cc1 | -19% | -9 | -10% | / | -5% | 1%[57 µM]
SMILES | JMJD2A Tudor inh | PI5P4Ka inh | PLK1 PBD inh | BAZ2B inh | KAT2A inh | HP1b chromo inh
COc1ccc(Cl)cc1NC(=O)c1ccc2c(c1)CCN2S(C)(=O)=O | -25% | / | / | -7% | -7% | 59%
COC(=O)c1ccccc1NC(=O)CCS(=O)(=O)c1ccc(Br)cc1 | 4µM* | ? | 12µM* | 2µM* | -9% | 3.2µM*
COc1ccc(-n2c(Cc3cccn3C)nnc2SCC(=O)Nc2ccccc2OC)cc1 | -34% | 4 | -25% | ? | -9% | 18%
O=C(Nc1ccccc1)N(Cc1cccs1)c1ccc(F)cc1 | -9% | / | / | 1% | -9% | 47%
O=C(O)c1ccc(N=Cc2c(O)ccc3ccccc23)cc1 | ? | 5 | -16% | -5% | -15% | 15%
CCOC(=O)c1c(C)[nH]c(N=Nc2ccc(C)cc2)c1C | 40µM* | / | -5% | 45µM* | -11% | ?
COCc1c(C(=O)N(C)Cc2ccccc2N2CCCC2)oc2ccccc12 | 45µM* | -3 | -7% | ? | 4% | -31%
Cc1cc2c(s1)c1cnn(Cc3ccc(S(C)(=O)=O)cc3)c(=O)c1n2C | -3% | / | / | / | / | /
COc1ccc(NC(=O)CCS(=O)(=O)c2ccc(OC)cc2)cc1 | -4% | / | -7% | -3% | 0% | 39%
O=C(c1cccc(S(=O)(=O)Nc2ccc(Br)cc2)c1)N1CCC1 | -9% | -8 | -2% | -20% | -6% | 17%
O=C(NCCO)c1cccc2c1C(=O)c1ccccc1-2 | -7% | -9 | -21% | 21% | -4% | 31%
O=C(Nc1nnc(S(=O)(=O)N2CCCCCC2)s1)c1ccc(Br)cc1 | ? | -3 | -13% | -39% | -5% | ?
Cc1ccc(Cl)c(NC(=O)COC(=O)c2cc[n+]([O-])cc2)c1Cl | -5% | 0 | -4% | / | -5% | 25%
C#CCOCCOCCOCCNc1nc(N2CCN(C(=O)[C@H](CCCCN)n3cc(C(N)CO)nn3)CC2)nc(N2CCN(C(=O)[C@H](CCC(=O)O)n3cc(C(N)CC(C)C)nn3)CC2)n1 (some centres not stated) | / | / | / | 20µM* | -14% | /
